Measurements: the supplement of paper PMC4466140

Assays:
Assay in all cases: SPOT peptide array binding signal intensity (averaged, normalized) (arbitrary units (background-subtracted, floor 0; scale differs between SH3 domains)); higher = stronger binding of the SH3 domain to the peptide
AgAbp1 = biological target: AgAbp1
In short: (§1)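 Spot intensities were captured after detection with anti-GST antibody, an HRP-linked anti-mouse secondary and luminol, and quantified with Genespotter. The probes were GST-fused SH3 domains from four yeast species, produced in E. coli BL21(DE3), purified on glutathione Sepharose and incubated at 10 μg/ml overnight at 4°C on cellulose-bound synthetic 15-mer peptides with cysteines replaced by serines. Binding signal is the normalized, background-subtracted spot intensity averaged over replicates, and its arbitrary units differ between domains.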

AgBbc1 = biological target: AgBbc1
In short: as §1

AgBem1-D1 = biological target: AgBem1-D1
In short: as §1

AgBzz1-D1 = biological target: AgBzz1-D1
In short: as §1

AgBzz1-D2 = biological target: AgBzz1-D2
In short: as §1

AgCyk3 = biological target: AgCyk3
In short: as §1

AgFus1 = biological target: AgFus1
In short: as §1

AgHof1 = biological target: AgHof1
In short: as §1

AgHse1 = biological target: AgHse1
In short: as §1

AgLsb1 = biological target: AgLsb1
In short: as §1

AgLsb4 = biological target: AgLsb4
In short: as §1

AgMyo5 = biological target: AgMyo5
In short: as §1

AgNbp2 = biological target: AgNbp2
In short: as §1

AgRvs167 = biological target: AgRvs167
In short: as §1

AgSho1 = biological target: AgSho1
In short: as §1

AgSla1-D1-D2 = biological target: AgSla1-D1-D2
In short: as §1

AgSla1-D3 = biological target: AgSla1-D3
In short: as §1

CaAbp1-D1 = biological target: CaAbp1-D1
In short: as §1

CaAbp1-D2 = biological target: CaAbp1-D2
In short: as §1

CaBbc1 = biological target: CaBbc1
In short: as §1

CaBem1-D1 = biological target: CaBem1-D1
In short: as §1

CaBzz1-D1 = biological target: CaBzz1-D1
In short: as §1

CaBzz1-D2 = biological target: CaBzz1-D2
In short: as §1

CaCyk3 = biological target: CaCyk3
In short: as §1

CaFus1 = biological target: CaFus1
In short: as §1

CaHof1 = biological target: CaHof1
In short: as §1

CaHse1 = biological target: CaHse1
In short: as §1

CaLsb1 = biological target: CaLsb1
In short: as §1

CaLsb4 = biological target: CaLsb4
In short: as §1

CaMyo5 = biological target: CaMyo5
In short: as §1

CaNbp2 = biological target: CaNbp2
In short: as §1

CaRvs167 = biological target: CaRvs167
In short: as §1

CaRvs167-3 = biological target: CaRvs167-3
In short: as §1

CaSho1 = biological target: CaSho1
In short: as §1

CaSla1-D1-D2 = biological target: CaSla1-D1-D2
In short: as §1

CaSla1-D3 = biological target: CaSla1-D3
In short: as §1

ScAbp1 = biological target: ScAbp1
In short: as §1

ScBbc1 = biological target: ScBbc1
In short: as §1

ScBem1-D1 = biological target: ScBem1-D1
In short: as §1

ScBzz1-D1 = biological target: ScBzz1-D1
In short: as §1

ScBzz1-D2 = biological target: ScBzz1-D2
In short: as §1

ScCyk3 = biological target: ScCyk3
In short: as §1

ScFus1 = biological target: ScFus1
In short: as §1

ScHof1 = biological target: ScHof1
In short: as §1

ScHse1 = biological target: ScHse1
In short: as §1

ScLsb1 = biological target: ScLsb1
In short: as §1

ScLsb2 = biological target: ScLsb2
In short: as §1

ScLsb3 = biological target: ScLsb3
In short: as §1

ScLsb4 = biological target: ScLsb4
In short: as §1

ScMyo3 = biological target: ScMyo3
In short: as §1

ScMyo5 = biological target: ScMyo5
In short: as §1

ScNbp2 = biological target: ScNbp2
In short: as §1

ScPex13 = biological target: ScPex13
In short: as §1

ScRvs167 = biological target: ScRvs167
In short: as §1

ScSho1 = biological target: ScSho1
In short: as §1

ScSla1-D1-D2 = biological target: ScSla1-D1-D2
In short: as §1

ScSla1-D3 = biological target: ScSla1-D3
In short: as §1

SpAbp1-D1 = biological target: SpAbp1-D1
In short: as §1

SpBbc1 = biological target: SpBbc1
In short: as §1

SpBzz1-D1 = biological target: SpBzz1-D1
In short: as §1

SpBzz1-D2 = biological target: SpBzz1-D2
In short: as §1

SpCyk3 = biological target: SpCyk3
In short: as §1

SpHof1 = biological target: SpHof1
In short: as §1

SpHof1-2 = biological target: SpHof1-2
In short: as §1

SpHof1-3 = biological target: SpHof1-3
In short: as §1

SpHse1 = biological target: SpHse1
In short: as §1

SpLsb1 = biological target: SpLsb1
In short: as §1

SpLsb4 = biological target: SpLsb4
In short: as §1

SpMyo1 = biological target: SpMyo1
In short: as §1

SpNbp2 = biological target: SpNbp2
In short: as §1

SpPex13 = biological target: SpPex13
In short: as §1

SpRvs167 = biological target: SpRvs167
In short: as §1

SpSla1-D1-D2 = biological target: SpSla1-D1-D2
In short: as §1

SpSla1-D3 = biological target: SpSla1-D3
In short: as §1

RPKRRAPPPVPKKPS
SPOT peptide array binding signal intensity (AgAbp1): 5860
SPOT peptide array binding signal intensity (AgBbc1): 1090
SPOT peptide array binding signal intensity (AgBem1-D1): 166
SPOT peptide array binding signal intensity (AgBzz1-D1): 3720
SPOT peptide array binding signal intensity (AgBzz1-D2): 825
SPOT peptide array binding signal intensity (AgCyk3): 1
SPOT peptide array binding signal intensity (AgFus1): 63.5
SPOT peptide array binding signal intensity (AgHof1): 380
SPOT peptide array binding signal intensity (AgHse1): 294
SPOT peptide array binding signal intensity (AgLsb1): 1120
SPOT peptide array binding signal intensity (AgLsb4): 313
SPOT peptide array binding signal intensity (AgMyo5): 124
SPOT peptide array binding signal intensity (AgNbp2): 4930
SPOT peptide array binding signal intensity (AgRvs167): 191
SPOT peptide array binding signal intensity (AgSho1): 650
SPOT peptide array binding signal intensity (AgSla1-D1-D2): 274
SPOT peptide array binding signal intensity (AgSla1-D3): 577
SPOT peptide array binding signal intensity (CaAbp1-D1): 2320
SPOT peptide array binding signal intensity (CaAbp1-D2): 4720
SPOT peptide array binding signal intensity (CaBbc1): 1840
SPOT peptide array binding signal intensity (CaBem1-D1): 78.5
SPOT peptide array binding signal intensity (CaBzz1-D1): 7010
SPOT peptide array binding signal intensity (CaBzz1-D2): 4680
SPOT peptide array binding signal intensity (CaCyk3): 55
SPOT peptide array binding signal intensity (CaFus1): 350
SPOT peptide array binding signal intensity (CaHof1): 0.5
SPOT peptide array binding signal intensity (CaHse1): 666
SPOT peptide array binding signal intensity (CaLsb1): ≤ 0
SPOT peptide array binding signal intensity (CaLsb4): 2700
SPOT peptide array binding signal intensity (CaMyo5): 2.5

ALRRRLPVTRSKINW
SPOT peptide array binding signal intensity (AgAbp1): 348
SPOT peptide array binding signal intensity (AgBbc1): 122
SPOT peptide array binding signal intensity (AgBem1-D1): 140
SPOT peptide array binding signal intensity (AgBzz1-D1): 43
SPOT peptide array binding signal intensity (AgBzz1-D2): 60
SPOT peptide array binding signal intensity (AgCyk3): 9.5
SPOT peptide array binding signal intensity (AgFus1): 583
SPOT peptide array binding signal intensity (AgHof1): 71.8
SPOT peptide array binding signal intensity (AgHse1): 1170
SPOT peptide array binding signal intensity (AgLsb1): 9.75
SPOT peptide array binding signal intensity (AgLsb4): 189
SPOT peptide array binding signal intensity (AgMyo5): ≤ 0
SPOT peptide array binding signal intensity (AgNbp2): 346
SPOT peptide array binding signal intensity (AgRvs167): 19.5
SPOT peptide array binding signal intensity (AgSho1): 79
SPOT peptide array binding signal intensity (AgSla1-D1-D2): 840
SPOT peptide array binding signal intensity (AgSla1-D3): 5.5
SPOT peptide array binding signal intensity (CaAbp1-D1): 1340
SPOT peptide array binding signal intensity (CaAbp1-D2): 526
SPOT peptide array binding signal intensity (CaBbc1): 302
SPOT peptide array binding signal intensity (CaBem1-D1): 35
SPOT peptide array binding signal intensity (CaBzz1-D1): 104
SPOT peptide array binding signal intensity (CaBzz1-D2): 151
SPOT peptide array binding signal intensity (CaCyk3): 53.5
SPOT peptide array binding signal intensity (CaFus1): 1200
SPOT peptide array binding signal intensity (CaHof1): 1
SPOT peptide array binding signal intensity (CaHse1): 60
SPOT peptide array binding signal intensity (CaLsb1): 1.5
SPOT peptide array binding signal intensity (CaLsb4): 195
SPOT peptide array binding signal intensity (CaMyo5): 5.5
SPOT peptide array binding signal intensity (CaNbp2): 712
SPOT peptide array binding signal intensity (CaRvs167): 48.5
SPOT peptide array binding signal intensity (CaRvs167-3): 197
SPOT peptide array binding signal intensity (CaSho1): 1180
SPOT peptide array binding signal intensity (CaSla1-D1-D2): 491
SPOT peptide array binding signal intensity (CaSla1-D3): 11.5
SPOT peptide array binding signal intensity (ScAbp1): 59
SPOT peptide array binding signal intensity (ScBbc1): 45.5
SPOT peptide array binding signal intensity (ScBem1-D1): 20
SPOT peptide array binding signal intensity (ScBzz1-D1): 23
SPOT peptide array binding signal intensity (ScBzz1-D2): 27
SPOT peptide array binding signal intensity (ScCyk3): 160
SPOT peptide array binding signal intensity (ScFus1): 784
SPOT peptide array binding signal intensity (ScHof1): 2.5
SPOT peptide array binding signal intensity (ScHse1): 1800
SPOT peptide array binding signal intensity (ScLsb1): 26.8
SPOT peptide array binding signal intensity (ScLsb2): 15.5
SPOT peptide array binding signal intensity (ScLsb3): 658
SPOT peptide array binding signal intensity (ScLsb4): 25
SPOT peptide array binding signal intensity (ScMyo3): 3.5
SPOT peptide array binding signal intensity (ScMyo5): 3.5
SPOT peptide array binding signal intensity (ScNbp2): 616
SPOT peptide array binding signal intensity (ScPex13): 2.25
SPOT peptide array binding signal intensity (ScRvs167): 155
SPOT peptide array binding signal intensity (ScSho1): 1460
SPOT peptide array binding signal intensity (ScSla1-D1-D2): 713
SPOT peptide array binding signal intensity (ScSla1-D3): 23
SPOT peptide array binding signal intensity (SpAbp1-D1): 794
SPOT peptide array binding signal intensity (SpBbc1): 10
SPOT peptide array binding signal intensity (SpBzz1-D1): 381
SPOT peptide array binding signal intensity (SpBzz1-D2): 0.5
SPOT peptide array binding signal intensity (SpCyk3): 69.5
SPOT peptide array binding signal intensity (SpHof1): 357
SPOT peptide array binding signal intensity (SpHof1-2): 80.8
SPOT peptide array binding signal intensity (SpHof1-3): 790
SPOT peptide array binding signal intensity (SpHse1): 766
SPOT peptide array binding signal intensity (SpLsb1): 16.2
SPOT peptide array binding signal intensity (SpLsb4): 553
SPOT peptide array binding signal intensity (SpMyo1): 10.2
SPOT peptide array binding signal intensity (SpNbp2): 716
SPOT peptide array binding signal intensity (SpPex13): 23
SPOT peptide array binding signal intensity (SpRvs167): 72.5
SPOT peptide array binding signal intensity (SpSla1-D1-D2): ≤ 0
SPOT peptide array binding signal intensity (SpSla1-D3): 41.5
